APP 5UTR inh: APP translation inhibition; SH-SY5Y APP 5'UTR-luciferase reporter, luminescence; inhibition, % at 2 µM; 0.82% of 190,000 active; AID 1285;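 active means inhibition above a set limit, derived from the sample mean plus 3 SD, cut at about 45% in these data; inconclusive means one replicate passes the limit while the other fails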
Ba/F3 V617F tox: loss of viability in JAK2V617F-driven Ba/F3 cells; Ba/F3 EpoR-JAK2V617F viability, ATP luminescence; inhibition, % at 5.6 µM; 1.1% of 220,000 active;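 active means inhibition above the campaign mean plus 3 SD over all tested compounds, cut at about 24% in these data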;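 further: cytokine-independent growth of Ba/F3 cells driven by EpoR plus mutant JAK2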
aSyn UTR inh: 5' untranslated region of α-synuclein, MLPCN primary screen; alpha-synuclein 5'UTR reporter, inhibitor activity; inhibition, % (tested at 7.5 µM); 0.82% of 300,000 active; AID 1813; in the data active means inhibition above about 60%; inconclusive means no clear call, values can overlap the other calls;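 further: H4 neuroglioblastoma cells stably carrying SNCA 5'UTR luciferase fusion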
IEC-6 tox: kills IEC-6 intestinal cells in KLF5 counter-screen | inhibition, % at 5 µM | IEC-6 cytotoxicity, luminescence viability | 0.78% of 290,000 active
BaF3 parental: counter-screen for JAK2V617F inhibitors: parental Ba/F3 viability inhibitors. 1.1% of 220,000 active. CellTiter-Glo ATP luminescence. inhibition, % at 5.6 µM;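 active means inhibition above a per-campaign cutoff, the mean inhibition of all tested compounds plus 3 SD, cut at about 27% in these data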
KLF5 inh: inhibitors of KLF5 expression. DLD-1 KLF5 promoter-luciferase reporter, luminescence. inhibition, % at 5 µM. 0.23% of 290,000 active;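 active means inhibition above a per-plate limit of that plate's mean compound inhibition plus 3 SD, cut at about 60% in these data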;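 further: higher means less KLF5 promoter-driven luciferase light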
IEC-6 cytotox cf: confirmation of cytotoxic compounds in rat IEC-6 intestinal epithelial cells; shares compounds with IEC-6 tox; IEC-6 rat intestinal epithelial viability, luminescence; inhibition, % at 5 µM; 63% of 1,900 active
Numbers stand for hits; – = inactive; ? = inconclusive; · = no result given. Most compounds without a hit are left out; they make up all but 2.2% or so of the library. Unless noted, no stated cut-off is given here; in the data, active means inhibition above about 22%; inactive means the rest.

SMILES	APP 5UTR inh	Ba/F3 V617F tox	aSyn UTR inh	IEC-6 tox	BaF3 parental	KLF5 inh	IEC-6 cytotox cf
O=C(/C=C/c1ccccc1)Nc1ccc(Br)cn1	63	–	–	26	–	–	56
O=C(CCNC(=O)N1CC(=O)Nc2ccccc21)Nc1ccc(F)c(Cl)c1	·	·	–	–	·	–	·
O=C(Cc1cccc2ccccc12)Nc1ccc(Br)cc1C(=O)O	·	·	–	25	·	–	–
CCN(CC)CCn1c2ccccc2c2nc3ccc([N+](=O)[O-])cc3cc21	·	78	–	36	76	–	32
COc1ccc(N2CCN(CCCn3c(=S)[nH]c4ncccc4c3=O)CC2)cc1	–	–	–	30	–	–	–
Fc1ccc(NC(=S)N2CCOCC2)cc1Cl	–	97	–	58	100	–	–
Cc1ccc(CS(=O)Cc2ccc(C(=O)NCc3ccc(OC(C)C)cc3)o2)cc1 (configuration not stated)	·	·	–	–	·	–	·
COC(=O)c1ccc([C@H](NC(=O)c2ccco2)[C@]2(C)C[C@H]2C2CCCCC2)cc1	·	·	–	·	·	·	·
O=C(NC1CCCCC1)c1ccc([N+](=O)[O-])o1	·	·	–	68	·	–	–
CC(C)(C)c1ccc(C(=O)NNC(=S)NC(=O)c2cccnc2)cc1	·	·	–	30	·	–	23
COC(=O)c1ccc(NC(=O)c2nc(S(=O)(=O)Cc3cccc(C)c3)ncc2Cl)cc1	·	·	?	43	·	–	–
CCOc1ccccc1N(C)S(=O)(=O)c1ccc2c(c1)N(C(C)=O)CCO2	·	·	–	–	·	–	·
CN(c1ccccc1)S(=O)(=O)c1ccc(NC(=O)c2nc(S(C)(=O)=O)ncc2Cl)cc1	·	·	–	95	·	–	–
O=[N+]([O-])c1cc(Br)c(Nc2ccccc2)c([N+](=O)[O-])c1	·	·	–	22	·	–	–
CN(Cc1ccccc1)C(=O)CCCn1c(=O)c2cccn2c2cccnc21	·	·	–	–	·	–	·
Cc1cccc(NC(=S)N(CCN(C)C)Cc2cc3cccc(C)c3[nH]c2=O)c1	–	–	–	–	–	–	·
O=[N+]([O-])c1cc(CN2CCOCC2)c2cccnc2c1O	–	–	·	–	–	–	·
CN1CCc2c(sc(NC(=O)c3ccc4ccccc4c3)c2C(N)=O)C1	·	·	–	50	·	–	26
O=S(=O)(/C(=C/c1ccc(C(F)(F)F)cc1)c1nc2ccccc2[nH]1)c1ccccc1	60	42	–	53	–	–	48
CC1=C([N+](=O)[O-])C(c2ccccc2)C2=C(N1)c1ccccc1C2=O (configuration not stated)	57	77	113	47	71	–	56
COc1cccc2sc(Nc3nc(-c4ccccn4)cs3)nc12	84	51	–	89	53	–	96
O=P(c1ccccc1)(c1ccccc1)C(O)c1ccc(Br)cc1 (configuration not stated)	·	·	–	–	·	–	·
COc1ccc(C(=O)NN(C)c2nc(-c3ccccc3)nnc2C(F)(F)F)cc1	–	–	–	–	–	–	·
COc1cccc(N=Nc2ccc(O)c3ncccc23)c1	·	·	–	30	·	–	–
O=C(NCCc1ccc(F)cc1)c1cc(=O)c2ccccc2o1	–	–	–	–	–	–	·
SMILES	APP 5UTR inh	Ba/F3 V617F tox	aSyn UTR inh	IEC-6 tox	BaF3 parental	KLF5 inh	IEC-6 cytotox cf
Cc1ccc2oc(-c3cccc(NC(=O)C4CCCO4)c3)nc2c1 (configuration not stated)	–	–	–	–	–	–	·
Cc1ccc(S(=O)(=O)Nc2cccc(N(C)S(C)(=O)=O)c2)cc1[N+](=O)[O-]	–	97	–	23	95	–	–
COC(=O)c1c(NC(=O)COC(=O)c2ccc(Cl)nc2)sc(C)c1C	·	·	–	·	·	·	·
Cc1cccc(C)c1-n1c(C)cc(/C=N\Nc2ccc([N+](=O)[O-])cn2)c1C	–	–	–	–	–	–	·
CC(C)Cn1cnc2c(=O)oc3ccccc3c21	–	–	–	–	–	–	·
O=C(N/N=C/c1ccco1)C1CC1c1ccccc1 (configuration not stated)	–	–	–	–	–	–	·
CCOC(=O)c1cccc(NC(=O)COC)c1	–	–	–	–	–	–	·
CCCCOc1ccc(/C=C/C(=O)Nc2ccc([N+](=O)[O-])cc2C)cc1	–	–	–	–	–	–	·
CC1CCN(S(=O)(=O)c2cc(C(=O)Nc3ccccn3)ccc2Br)CC1	·	·	–	·	·	·	·
Cc1ccc(N2CC(NC(=O)N3CCN(C(=O)c4ccco4)CC3)CC2=O)cc1 (configuration not stated)	·	·	–	·	·	·	·
O=C(Nc1nc(-c2ccccn2)cs1)c1ccc2c(c1)OCCO2	–	–	–	28	–	–	–
CCC1=C/C(=C/c2sc3ccccc3[n+]2CC)CC(C)(C)C1	–	–	–	–	–	–	·
COc1ccc2ccc(OC)c(/C=N/n3cnnc3)c2c1	·	·	–	–	·	–	·
CCC(=O)Nc1c(C#N)c2nc3ccccc3nc2n1C1CCCCC1	–	–	–	–	–	–	·
COc1ccccc1CNS(=O)(=O)c1ccc(-c2cc(C)no2)cc1	·	·	80	79	·	–	53
O=C(Cc1cccc2ccccc12)Nc1ccc(O)cc1C(=O)O	·	·	–	–	·	–	·
COC(=O)c1ccc(Cl)c(NS(=O)(=O)c2ccc3c(c2)OCCO3)c1	–	–	–	28	–	–	–
COc1ccccc1NC(=O)N1CCC(c2nc3cc(C)c(C)cc3[nH]2)CC1	58	83	74	82	81	–	59
CCCCNc1ncnc2c1cnn2-c1ccccc1	–	64	–	38	66	–	29
COc1cc(/C=N/NC(=O)CC#N)cc(Br)c1O	–	–	–	37	–	–	–
Cc1sc(NC(=S)NC(=O)CCc2ccccc2)c(C(N)=O)c1C	94.7	75.4	·	27.4	75.4	–	70.9
C/C(=N\NC(=O)c1cc(C)nc2ccccc12)c1ccncc1	·	·	–	42	·	–	–
O=C(Nc1ncccn1)C12CC3CC(CC(C3)C1)C2	·	–	–	–	–	–	·
Cc1ccc(OCCn2cc(C(=S)N3CCCC3)c3ccccc32)cc1C	–	–	–	70	–	–	44
CCC(C)[C@H](NS(=O)(=O)c1ccc(C)cc1)C(=O)N1CCC(C(=O)N2CCC(C(N)=O)CC2)CC1 (some centres not stated)	·	·	–	–	·	–	·
SMILES	APP 5UTR inh	Ba/F3 V617F tox	aSyn UTR inh	IEC-6 tox	BaF3 parental	KLF5 inh	IEC-6 cytotox cf
CC(/C=N/NC(=O)c1cccc(F)c1)=C\c1ccccc1	·	·	–	28	·	–	–
CC(=O)Nc1ccc2c(c1)C(=O)c1ccccc1C2=O	–	–	–	–	–	–	·
CCOc1ccc(-c2cc(C(=O)N/N=C/c3cccnc3)c3ccccc3n2)cc1	·	·	–	66	·	–	45
Cc1cccc(Cc2cnc(NC(=O)c3ccc(C)o3)s2)c1	–	71	–	59	76	–	39
O=S(=O)(Nc1ccccc1)c1ccc(-c2cnc(C3CC3)o2)cc1	·	·	–	42	·	–	33
CCOc1ccc2c(c1)OC(c1ccc(OC)cc1)(C(F)(F)F)NC2=O (configuration not stated)	91	78	96	81	77	–	55
